36 targets from the supplement of paper PMC10849652 can be followed below.

Targets with a hit are over-represented here; the source holds about 7,900 in all. About 0.6% of all pairs of compound and target were hits.

Chain of UniProt Q9Y6D6 (Q9Y6D6 whole entry, looked up): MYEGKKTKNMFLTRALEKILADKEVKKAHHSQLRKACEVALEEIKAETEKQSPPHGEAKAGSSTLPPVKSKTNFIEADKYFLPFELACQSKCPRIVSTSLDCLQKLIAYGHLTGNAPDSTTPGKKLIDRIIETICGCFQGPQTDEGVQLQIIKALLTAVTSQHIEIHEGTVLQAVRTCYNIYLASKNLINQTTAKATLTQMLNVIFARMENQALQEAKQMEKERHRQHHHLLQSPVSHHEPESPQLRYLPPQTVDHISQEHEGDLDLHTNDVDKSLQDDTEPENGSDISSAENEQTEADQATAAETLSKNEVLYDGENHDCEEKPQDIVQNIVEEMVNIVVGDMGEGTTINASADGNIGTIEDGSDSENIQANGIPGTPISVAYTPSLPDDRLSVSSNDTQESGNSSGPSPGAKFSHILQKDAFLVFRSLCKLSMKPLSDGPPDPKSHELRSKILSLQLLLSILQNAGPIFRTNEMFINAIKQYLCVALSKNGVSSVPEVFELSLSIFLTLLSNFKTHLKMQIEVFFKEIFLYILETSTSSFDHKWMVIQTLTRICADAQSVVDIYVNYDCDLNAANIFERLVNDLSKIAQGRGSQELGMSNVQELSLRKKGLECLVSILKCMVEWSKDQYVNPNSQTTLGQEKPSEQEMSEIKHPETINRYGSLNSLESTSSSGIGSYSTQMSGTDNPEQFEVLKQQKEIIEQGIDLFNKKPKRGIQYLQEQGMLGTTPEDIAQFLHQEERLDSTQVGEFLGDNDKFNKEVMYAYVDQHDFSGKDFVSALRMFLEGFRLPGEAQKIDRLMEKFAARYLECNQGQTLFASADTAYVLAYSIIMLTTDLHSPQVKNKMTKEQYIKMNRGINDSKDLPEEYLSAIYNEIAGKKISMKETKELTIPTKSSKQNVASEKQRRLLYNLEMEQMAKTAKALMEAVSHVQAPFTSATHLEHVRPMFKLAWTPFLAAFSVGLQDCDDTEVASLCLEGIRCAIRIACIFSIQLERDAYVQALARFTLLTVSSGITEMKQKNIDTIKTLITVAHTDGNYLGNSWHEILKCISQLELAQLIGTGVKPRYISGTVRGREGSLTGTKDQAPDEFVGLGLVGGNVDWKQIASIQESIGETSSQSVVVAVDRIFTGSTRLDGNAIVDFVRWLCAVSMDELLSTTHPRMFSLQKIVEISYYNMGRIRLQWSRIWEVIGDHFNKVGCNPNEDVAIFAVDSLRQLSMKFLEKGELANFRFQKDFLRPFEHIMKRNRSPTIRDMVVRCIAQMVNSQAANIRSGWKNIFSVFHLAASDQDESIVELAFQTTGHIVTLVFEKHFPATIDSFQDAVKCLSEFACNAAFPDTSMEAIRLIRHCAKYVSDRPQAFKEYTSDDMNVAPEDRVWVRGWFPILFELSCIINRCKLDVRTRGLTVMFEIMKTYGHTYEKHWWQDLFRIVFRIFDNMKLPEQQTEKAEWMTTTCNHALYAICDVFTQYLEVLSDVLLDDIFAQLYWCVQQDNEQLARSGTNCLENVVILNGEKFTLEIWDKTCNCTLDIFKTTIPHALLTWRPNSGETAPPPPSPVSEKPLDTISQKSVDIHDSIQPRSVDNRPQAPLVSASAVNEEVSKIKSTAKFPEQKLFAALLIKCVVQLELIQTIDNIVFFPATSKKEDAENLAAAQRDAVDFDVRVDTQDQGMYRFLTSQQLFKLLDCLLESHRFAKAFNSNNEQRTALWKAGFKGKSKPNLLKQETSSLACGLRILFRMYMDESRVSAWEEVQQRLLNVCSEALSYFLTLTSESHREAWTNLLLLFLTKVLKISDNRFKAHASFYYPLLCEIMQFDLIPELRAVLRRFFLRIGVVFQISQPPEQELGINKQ
Chain of UniProt Q8N6S5 (Q8N6S5 whole entry, looked up): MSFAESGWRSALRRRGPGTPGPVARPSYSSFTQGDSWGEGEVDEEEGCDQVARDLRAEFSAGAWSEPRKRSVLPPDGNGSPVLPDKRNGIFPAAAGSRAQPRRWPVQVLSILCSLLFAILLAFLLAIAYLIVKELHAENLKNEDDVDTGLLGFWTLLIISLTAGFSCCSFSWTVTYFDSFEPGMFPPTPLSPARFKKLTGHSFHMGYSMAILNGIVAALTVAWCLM
Chain of UniProt P54252 (P54252 whole entry, looked up): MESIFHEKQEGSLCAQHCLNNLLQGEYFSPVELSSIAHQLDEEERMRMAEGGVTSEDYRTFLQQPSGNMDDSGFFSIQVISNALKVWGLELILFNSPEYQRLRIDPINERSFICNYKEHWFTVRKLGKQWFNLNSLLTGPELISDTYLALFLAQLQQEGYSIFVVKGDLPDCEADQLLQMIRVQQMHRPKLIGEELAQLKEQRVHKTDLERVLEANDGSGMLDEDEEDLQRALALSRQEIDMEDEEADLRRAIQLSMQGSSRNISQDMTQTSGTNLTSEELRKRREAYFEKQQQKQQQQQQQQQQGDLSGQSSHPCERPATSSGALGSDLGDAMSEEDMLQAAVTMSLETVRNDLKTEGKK
Chain of UniProt Q9UEY8 (Q9UEY8 whole entry, looked up): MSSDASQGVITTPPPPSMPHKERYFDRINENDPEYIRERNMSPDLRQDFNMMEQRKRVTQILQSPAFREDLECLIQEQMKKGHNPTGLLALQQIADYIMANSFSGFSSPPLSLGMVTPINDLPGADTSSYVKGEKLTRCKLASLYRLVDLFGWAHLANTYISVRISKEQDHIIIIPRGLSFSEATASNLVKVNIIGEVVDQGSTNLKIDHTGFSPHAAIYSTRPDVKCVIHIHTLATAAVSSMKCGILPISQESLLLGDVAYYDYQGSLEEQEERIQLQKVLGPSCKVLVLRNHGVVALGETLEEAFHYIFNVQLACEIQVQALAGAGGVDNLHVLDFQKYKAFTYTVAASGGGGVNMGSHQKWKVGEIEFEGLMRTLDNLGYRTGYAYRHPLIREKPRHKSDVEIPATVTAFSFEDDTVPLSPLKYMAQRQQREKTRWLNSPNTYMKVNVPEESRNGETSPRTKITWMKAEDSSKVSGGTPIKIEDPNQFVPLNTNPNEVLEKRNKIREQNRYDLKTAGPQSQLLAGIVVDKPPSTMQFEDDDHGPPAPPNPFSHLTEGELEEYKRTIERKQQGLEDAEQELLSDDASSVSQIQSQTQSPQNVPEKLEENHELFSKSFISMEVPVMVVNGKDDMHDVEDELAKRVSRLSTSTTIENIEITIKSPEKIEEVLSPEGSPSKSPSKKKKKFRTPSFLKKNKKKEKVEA
Chain of UniProt O15254 (O15254 whole entry, looked up): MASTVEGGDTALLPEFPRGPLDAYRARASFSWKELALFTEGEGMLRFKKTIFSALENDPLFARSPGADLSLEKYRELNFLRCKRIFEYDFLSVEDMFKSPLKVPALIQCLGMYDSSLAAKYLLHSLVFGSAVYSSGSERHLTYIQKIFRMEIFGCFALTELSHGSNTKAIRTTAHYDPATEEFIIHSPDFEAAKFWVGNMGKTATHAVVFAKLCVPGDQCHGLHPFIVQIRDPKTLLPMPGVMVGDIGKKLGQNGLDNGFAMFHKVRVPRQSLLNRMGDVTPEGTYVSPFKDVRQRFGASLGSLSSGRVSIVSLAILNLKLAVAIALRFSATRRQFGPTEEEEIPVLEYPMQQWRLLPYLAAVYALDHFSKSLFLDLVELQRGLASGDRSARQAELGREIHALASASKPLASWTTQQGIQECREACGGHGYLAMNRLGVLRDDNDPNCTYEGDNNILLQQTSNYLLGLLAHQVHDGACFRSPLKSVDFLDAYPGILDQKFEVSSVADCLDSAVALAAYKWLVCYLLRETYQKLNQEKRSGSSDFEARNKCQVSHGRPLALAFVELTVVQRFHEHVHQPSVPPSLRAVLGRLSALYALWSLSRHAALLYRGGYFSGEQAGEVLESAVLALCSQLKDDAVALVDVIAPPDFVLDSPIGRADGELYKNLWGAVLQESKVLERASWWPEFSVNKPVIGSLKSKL
Chain of UniProt Q96F25 (Q96F25 whole entry, looked up): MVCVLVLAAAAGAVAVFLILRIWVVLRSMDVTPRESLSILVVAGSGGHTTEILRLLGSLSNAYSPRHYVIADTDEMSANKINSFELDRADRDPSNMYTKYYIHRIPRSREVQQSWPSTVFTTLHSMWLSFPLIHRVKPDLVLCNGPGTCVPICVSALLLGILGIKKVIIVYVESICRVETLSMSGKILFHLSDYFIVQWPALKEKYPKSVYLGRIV
Chain of UniProt Q9UII2 (Q9UII2 whole entry, looked up): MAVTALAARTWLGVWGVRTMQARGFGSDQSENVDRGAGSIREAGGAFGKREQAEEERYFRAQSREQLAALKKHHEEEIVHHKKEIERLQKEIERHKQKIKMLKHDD
Chain of UniProt Q9Y4P1 (Q9Y4P1 whole entry, looked up): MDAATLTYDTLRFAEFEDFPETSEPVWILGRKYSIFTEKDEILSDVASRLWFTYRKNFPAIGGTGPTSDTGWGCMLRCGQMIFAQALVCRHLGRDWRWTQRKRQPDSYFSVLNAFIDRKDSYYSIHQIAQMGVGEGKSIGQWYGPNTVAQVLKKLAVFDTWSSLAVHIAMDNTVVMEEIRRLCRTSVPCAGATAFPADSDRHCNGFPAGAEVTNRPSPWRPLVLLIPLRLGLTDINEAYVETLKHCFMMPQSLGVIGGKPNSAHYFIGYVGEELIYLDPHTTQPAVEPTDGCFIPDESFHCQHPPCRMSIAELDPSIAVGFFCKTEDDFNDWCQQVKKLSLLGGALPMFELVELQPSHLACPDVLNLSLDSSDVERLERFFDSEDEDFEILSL
Chain of UniProt P15291 (P15291 whole entry, looked up): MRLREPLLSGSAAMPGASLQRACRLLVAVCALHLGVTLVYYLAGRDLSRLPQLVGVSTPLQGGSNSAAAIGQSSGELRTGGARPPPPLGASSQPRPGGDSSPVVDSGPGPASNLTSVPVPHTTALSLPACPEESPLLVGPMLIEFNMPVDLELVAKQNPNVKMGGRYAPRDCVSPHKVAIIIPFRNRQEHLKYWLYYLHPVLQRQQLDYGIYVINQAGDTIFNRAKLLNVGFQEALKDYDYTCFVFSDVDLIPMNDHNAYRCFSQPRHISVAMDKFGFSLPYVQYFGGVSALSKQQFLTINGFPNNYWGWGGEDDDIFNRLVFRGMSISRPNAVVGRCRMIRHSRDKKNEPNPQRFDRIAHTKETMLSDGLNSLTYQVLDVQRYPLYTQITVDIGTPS

Compound in this test: c1ccc([C@@H]2C[C@H]2NC2CCNCC2)cc1
Put plainly: log2 fold change, soluble protein after heating vs DMSO (PISA); higher = thermal stabilisation; K562 cells, 10 uM, 30 min; active = over 0.2 and 3.5 SD of the protein, either way, in both replicates (recomputed). In a few lines:
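Quantification of soluble protein used TMTpro 16plex LC-MS/MS, with channel sums equalised. Samples were the supernatant after 21,000xg for 90 min of pooled aliquots from K562 cells (2×10^6 cells/mL) treated with 10 μM compound for 30 min, heated for 3 min over 48°C-58°C, and extracted in PBS with 0.5% NP-40 at 4°C. Values, from duplicates, describe thermal stability against control samples on a log2 fold-change scale.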
As for ARL6IP4 (UniProt Q66PJ3), the log2 fold change is -0.011 (inactive).

For the target ATP7B (UniProt P35670), the log2 fold change is 0.076 (inactive).

As for B4GALT1 (UniProt P15291), the log2 fold change was -0.042 (inactive).

Regarding ARL2BP (UniProt Q9Y2Y0), the log2 fold change is 0.017 (inactive).

For the target ASS1 (UniProt P00966), the log2 fold change is -0.146 (inactive).

As for ATAD1 (UniProt Q8NBU5), the log2 fold change is -0.02 (inactive).

Consider ACAP2 (UniProt Q15057), for which the log2 fold change is 0.011 (inactive).

In the case of ATG4B isoform 2 (UniProt Q9Y4P1), the log2 fold change is 0.07 (inactive).

ATL2 (UniProt Q8NHH9): the log2 fold change is -0.077 (inactive).

On to ATP6V1H (UniProt Q9UI12), for which the log2 fold change is -0.116 (inactive).

With AGPAT5 (UniProt Q9NUQ2), the log2 fold change is -0.025 (inactive).

ABHD16A (UniProt O95870): the log2 fold change is -0.088 (inactive).

In the case of BTAF1 (UniProt O14981), the log2 fold change is 0.055 (inactive).

ARHGAP1 (UniProt Q07960): the log2 fold change is 0.002 (inactive).

Consider ATP9B (UniProt O43861), for which the log2 fold change was 0.071 (inactive).

As to ATP5IF1 (UniProt Q9UII2), the log2 fold change is -0.079 (inactive).

Consider ARMC10 (UniProt Q8N2F6), for which the log2 fold change is -0.009 (inactive).

ANAPC2 (UniProt Q9UJX6): the log2 fold change was -0.049 (inactive).

As to ATP11A (UniProt P98196), the log2 fold change is 0.062 (inactive).

With ALG14 (UniProt Q96F25), the log2 fold change is 0.006 (inactive).

As to ACP1 isoform 2 (UniProt P24666), the log2 fold change is 0.022 (inactive).

Consider ACIN1 (UniProt Q9UKV3), for which the log2 fold change was -0.018 (inactive).

In the case of ALDH1B1 (UniProt P30837), the log2 fold change is 0.009 (inactive).

In the case of ARL6IP6 (UniProt Q8N6S5), the log2 fold change is 0.118 (inactive).

As for BRD2 isoform 2 (UniProt P25440), the log2 fold change was 0.029 (inactive).

Take ASH2L (UniProt Q9UBL3): the log2 fold change is 0.005 (inactive).

Regarding ATXN3 isoform 1 (UniProt P54252), the log2 fold change was 0 (inactive).

For ADD3 (UniProt Q9UEY8), the log2 fold change was 0.029 (inactive).

As to AKR1C3 (UniProt P42330), the log2 fold change is -0.156 (inactive).

As to ACP2 (UniProt P11117), the log2 fold change was 0.024 (inactive).

As for ACOX3 (UniProt O15254), the log2 fold change is 0.077 (inactive).

Consider ARL3 (UniProt P36405), for which the log2 fold change is -0.005 (inactive).

Take AKAP8L (UniProt Q9ULX6): the log2 fold change was 0.043 (inactive).

Consider BAIAP2 (UniProt Q9UQB8), for which the log2 fold change was 0.002 (inactive).

Take ARFGEF1 (UniProt Q9Y6D6): the log2 fold change was -0.061 (inactive).

As to ARFIP1 (UniProt P53367), the log2 fold change was -0.03 (inactive).
